# FLuc modulator = counter-screen for miR-21 project: firefly luciferase inhibitors or activators. purified FLuc, Km substrates, luminescence inhibition. P08659. 6.9% of 360,000 active. Potency, µM (titrated, usually from 57.5 µM), usual class: inhibitors; also: nearly all actives have a fitted effect of over 55% in size
# Target sequence (P08659 whole entry, looked up): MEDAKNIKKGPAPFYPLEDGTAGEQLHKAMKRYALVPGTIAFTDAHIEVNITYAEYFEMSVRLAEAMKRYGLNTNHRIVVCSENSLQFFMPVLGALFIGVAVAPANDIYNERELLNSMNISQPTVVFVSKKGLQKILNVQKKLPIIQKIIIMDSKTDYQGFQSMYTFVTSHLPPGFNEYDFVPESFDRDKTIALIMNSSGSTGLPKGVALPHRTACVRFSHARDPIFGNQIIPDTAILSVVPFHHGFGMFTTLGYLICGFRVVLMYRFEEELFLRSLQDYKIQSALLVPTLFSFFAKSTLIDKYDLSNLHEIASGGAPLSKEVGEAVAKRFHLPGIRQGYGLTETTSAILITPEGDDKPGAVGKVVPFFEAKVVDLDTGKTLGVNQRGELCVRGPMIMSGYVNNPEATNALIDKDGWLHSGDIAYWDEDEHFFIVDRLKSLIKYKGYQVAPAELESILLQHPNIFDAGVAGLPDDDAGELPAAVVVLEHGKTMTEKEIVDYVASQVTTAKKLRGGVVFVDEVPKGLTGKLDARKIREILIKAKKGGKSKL
#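 Biochemical qHTS of compounds, final roughly 60 µM downward over six points, against 10 nM purified firefly luciferase using Km concentrations of substrates (10 uM D-luciferin, 10 uM ATP) in Tris acetate pH 7.5 buffer; luminescence output.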
# Rab9 prom act = activators of Rab9 promoter; Potency, µM (highest dose often 9.22 µM), usual class: activators; 2.8% of 320,000 active; Huh7 Rab9 promoter-luciferase reporter, luminescence, 24 h; also: nearly all actives have a fitted effect of over 60% in size
#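 Huh7 cells stably carrying a Rab9 promoter-luciferase reporter, 1500 cells per well in OP-MEM I with 10% FBS, treated with compound 24 hours at 37C. Luciferase activity read by luminescence after 10 minutes with Amplite reagent.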
# NPC1 promoter act = NPC1 promoter activation | Huh7 NPC1 promoter luciferase reporter, 24 h | Potency, µM (titrated, usually from 9.22 µM), most hits filed as activators | 2.4% of 320,000 active | AID 485313; also: nearly all actives have a fitted effect of over 60% in size
#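 Stable NPC1-promoter luciferase Huh7 line; cpd (DMSO) 24 h, 37 °C, 5% CO2; Amplite luciferase reagent 10 min RT; luminescence readout. qHTS format.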
# ELG1 genotoxic = induces genotoxicity in HEK293T cells with luciferase-tagged ELG1; HEK293T ELG1-luciferase reporter, luminescence, 16 h; Potency, µM (series often up to 46 µM), hits mostly activators; 1.3% of 330,000 active; also: nearly all actives have a fitted effect of over 60% in size
#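 HEK293T cells expressing luciferase-tagged ELG1 were treated with compound or DMSO for 16 hr at 37°C. Luciferase activity was then read after 30 min with ONE-Glo at room temperature; rising signal flags genetic stress.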
# SMN2 splice up = increases expression of the SMN2 splice variant | HEK293 SMN2-luciferase splicing reporter, luminescence, 30-36 h | Potency, µM (titrated, usually from 46.1 µM), actives largely listed as activators | 2.8% of 210,000 active | AID 1458; also: nearly all actives have a fitted effect of over 55% in size
#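 HEK293 cells carry an SMN2 […]–luciferase reporter in which exon 7 inclusion puts luciferase in frame. Cells were plated 10-12 h before compound addition, then incubated 30-36 h at 37C. ONE-Glo luminescence was read; sodium butyrate at 4.5 mM final served as control.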
# Numbers stand for hits; . = inactive; ? = inconclusive; / = no result shown. Shown are actives, neighbours in structure and some others; about 7.4% of the full set was active somewhere. Calls follow the shape of the dose curve; as a rule, active = well fitted curve in the direction sought with a large enough effect; inconclusive = small, poorly fitted or top-dose-only effect, or another doubt; inactive = no such curve, though single readings can be large; an effect the other way counts as inactive or inconclusive.
SMILES,FLuc modulator,Rab9 prom act,NPC1 promoter act,ELG1 genotoxic,SMN2 splice up
COc1cccc(N(CC(=O)NC2CCCCC2)C(=O)CCC(=O)Nc2nccs2)c1,.,.,.,.,/
O=C(Cc1ccccc1F)Nc1nc(-c2cccs2)cs1,11µM,?,?,?,.
COC(=O)c1cc(-c2ccc(C)cc2)n[nH]1,24µM,?,.,?,/
COC(CNC(=O)c1ccc2c(c1)ncn2-c1ccc(C)cc1C)OC,.,.,.,.,/
O=C(N/N=C/c1ccco1)c1cc(-c2ccccc2)nc2ccccc12,21.3µM,.,.,.,/
O=C(Nc1cccn(Cc2cccc(F)c2)c1=O)NC1CCCCC1,?,.,.,.,.
CCN1C(=O)c2ccc(C(=O)Nc3cccc(C(=O)O)c3)cc2C1=O,0.27µM,?,.,.,/
O=C(OCC1OC(n2ncc(=O)[nH]c2=O)C(OC(=O)c2ccccc2)C1OC(=O)c1ccccc1)c1ccccc1 (stereo not drawn),.,.,.,.,/
O=C(N/C(=C/c1ccccc1)C(=O)N1CCCCCC1)c1ccccc1,.,.,.,.,.
COc1cccc(C(=O)Cn2c(=N)n(C)c3ccccc32)c1,1.2µM,?,0.562µM,0.366µM,1.26µM
Cc1[nH]c2ccccc2c1C(=O)C(=O)Nc1ccc2c(c1)OCO2,17µM,?,?,.,/
O=C(COC(=O)c1cccnc1Cl)c1ccc(OC(F)F)cc1,5.4µM,.,.,.,.
Cc1nc2cc(CO)ccc2s1,.,.,.,.,.
Cc1ccc(NC(=S)NC(=O)C2CC2)c(C)c1,15µM,?,?,21µM,/
COc1ccc(CC(=O)NCc2nnc(SCC(=O)Nc3cccc(F)c3)n2C)cc1,15µM,.,.,.,.
CCc1ccc(NC(=O)c2cnc3scc(C)n3c2=O)cc1,?,4.47µM,?,18.4µM,8.91µM
Cc1ccc2c(c1)NC(=O)C(CC(=O)Nc1ccc(Br)c(C)c1)O2 (stereo not drawn),.,.,.,.,/
CN(C)/C=N/c1sc2c(c1C#N)CCCCC2,21.3µM,?,?,?,?
CCN(CC)C(=O)COc1ccc(/C(C)=N/NC(=O)c2ccccc2O)cc1,6.7µM,?,.,.,.
O=C(NNc1c2ccccc2nc2ccccc12)c1ccc(O)cc1O,13µM,.,.,.,.
Cc1[nH]c2ccccc2c1/C=C/c1nc2ccccc2c(=O)[nH]1,2.39µM,1.41µM,3.16µM,7.3µM,/
COc1ccc(-c2nc(Cn3c(SCc4ccc(F)cc4)nc4cccnc43)c(C)o2)cc1,11µM,/,/,/,/
CC(=O)c1cccc(NC(=O)CSc2nc(=O)n(CCN3CCOCC3)c3c2CCC3)c1,.,.,.,.,/
Cc1cccc(NC(=O)c2ccccc2O)c1C,13µM,?,?,.,.
Cc1cccc(/C=C2\CCC(=C3SCCCS3)C2=O)c1,0.085µM,0.089µM,0.32µM,?,?
SMILES,FLuc modulator,Rab9 prom act,NPC1 promoter act,ELG1 genotoxic,SMN2 splice up
O=C(Nc1cccc(F)c1)N1CCCCCC1,.,.,.,.,/
Cc1cc(C(=O)CSc2n[nH]c(N)n2)c(C)n1-c1ccccc1,6µM,?,2.5µM,4.5µM,11µM
COc1ccc(-n2ncc(C(=O)NCc3cccs3)c2C2CCN(C(=O)OC(C)(C)C)CC2)cc1,.,/,/,/,/
CCOc1ccc(NC(=O)CN(C)C(=O)COc2cccc3c2OC(C)(C)C3)cc1OCC,.,.,.,.,/
COc1ccc(NC(=O)c2ccco2)c([N+](=O)[O-])c1,21.3µM,2.51µM,?,?,35.5µM
Cc1cc(C)n(C(=O)/C=C/c2cccs2)n1,17µM,.,.,.,/
O=S(=O)(c1cccc2nsnc12)N1CCN(c2ccccc2F)CC1,.,.,.,.,/
CCOc1ccc(S(=O)(=O)NCCC(=O)NC2CCC(C)CC2)cc1 (stereo not drawn),/,/,/,.,/
CC(C)n1cnnc1SCC(=O)Nc1ccc(N2CCCCC2)cc1,6µM,.,.,?,/
O=C(Cc1c[nH]c2ccccc12)Nc1nnc(C2CC2)s1,.,.,.,.,11µM
O=C(NCCc1ccccc1)c1cc2ccccc2oc1=O,?,.,?,.,/
CCOc1ccc(N2CC(C(=O)Nc3ccccc3C(=O)NC3CC3)CC2=O)cc1 (stereo not drawn),.,.,.,.,/
Brc1ccccc1OCCOc1cccc2cccnc12,12µM,.,.,.,?
CCCC[C@@H](C=O)NC(=O)[C@H](CC(C)C)NC(=O)OCc1ccccc1,/,/,/,/,.
COc1cccc(C=O)c1OCCCOc1cccc2cccnc12,?,4.47µM,?,18.3µM,/

# Screens as filed in PubChem BioAssay.
